Data on 40 compounds can be found in the supplement of paper PMC10503962.

The test system of the experiment is Trichuris muris adult worms. The experiment is described as follows: mean motility score (Paragon pixel variance) of adult worms (arbitrary units); higher = more motile worms, i.e. less anthelmintic effect; extreme values may be limits of the assay. To be noted: 100 µM; 24 h. The method, then: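 Primary ex vivo screen of 409 approved drugs against adult Trichuris muris worms: one worm per well in RPMI-1640 with penicillin/streptomycin, 100 µM drug in 1% DMSO, 37 °C, 5% CO2 for 24 h. Motility was recorded with INVAPP (200-frame movies) and scored with the Paragon pixel-variance algorithm. Values are means of triplicate wells run on three occasions; levamisole was the positive control and DMSO the negative control.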
Regarding `Cn1cnc2c1c(=O)[nH]c(=O)n2C` [theobromine], the mean motility score turned out to be 859. Then `NCCS(=O)(=O)O` [taurine], with 1780; and `CN(Cc1cnc2nc(N)nc(N)c2n1)c1ccc(C(=O)N[C@@H](CCC(=O)O)C(=O)O)cc1` [methotrexate], with 3700.

Turning to `CS(=O)(=O)c1cccc(C[C@H](NC(=O)c2c(Cl)cc3c(c2Cl)CCN(C(=O)c2ccc4ccoc4c2)C3)C(=O)O)c1` [lifitegrast], the mean motility score was 3490. Take `NCCS` [cysteamine]: the mean motility score amounted to 2360. Then `N#CC[C@H](C1CCCC1)n1cc(-c2ncnc3[nH]ccc23)cn1` [ruxolitinib], with 3070.

For the compound `COc1cc2ncnc(Nc3ccc(F)c(Cl)c3)c2cc1OCCCN1CCOCC1` [gefitinib], the mean motility score came out at 1080.

`CCn1nc(C(=O)O)c(=O)c2cc3c(cc21)OCO3` [cinoxacin] displayed a mean motility score of 1110. To `COc1ccccc1N1CCN(CCCNc2cc(=O)n(C)c(=O)n2C)CC1` [urapidil] belongs 2810; to `COc1cc2c(Oc3ccc4[nH]c(C)cc4c3F)ncnc2cc1OCCCN1CCCC1` [cediranib], 0.

Turning to `COc1ccccc1N1CCN(CC(O)COc2cccc3ccccc23)CC1` (stereo not given) [naftopidil], the mean motility score amounted to 3040. Consider `CN(C)CCCOc1nn(Cc2ccccc2)c2ccccc12.Cl` [benzydamine hydrochloride], for which the mean motility score was found to be 3530. To `N=C(NCCCCCCNC(=N)NC(=N)Nc1ccc(Cl)cc1)NC(=N)Nc1ccc(Cl)cc1` [chlorhexidine] belongs 320.

As for `CN1CC(=O)N2[C@H](c3ccc4c(c3)OCO4)c3[nH]c4ccccc4c3C[C@@H]2C1=O` [tadalafil], the mean motility score was 990. Then `CC1(C)O[C@@H]2C[C@H]3[C@@H]4C[C@H](F)C5=CC(=O)C=C[C@]5(C)[C@@]4(F)[C@@H](O)C[C@]3(C)[C@]2(C(=O)CO)O1` [fluocinolone acetonide], with 2800. To `Nc1ccccc1NC(=O)c1ccc(CNC(=O)OCc2cccnc2)cc1` [entinostat] belongs 2720; to `Cc1cc(C(C)(C)C)cc(C)c1C=C1NCCN1` [xylometazoline], 3760; to `Cn1cnc2c(F)c(Nc3ccc(Br)cc3Cl)c(C(=O)NOCCO)cc21` [selumetinib], 3500. To `C[C@@H]1C[C@H]2[C@@H]3CCC4=CC(=O)C=C[C@]4(C)[C@@]3(F)[C@@H](O)C[C@]2(C)[C@H]1C(=O)CO` [desoximetasone] belongs 772; to `Cc1c(C(=O)NN2CCCCC2)nn(-c2ccc(Cl)cc2Cl)c1-c1ccc(Cl)cc1` [rimonabant], 2060; to `CCN(CC)CCOC(=O)C1(C2CCCCC2)CCCCC1.Cl` [dicyclomine hydrochloride], 4250.

The compound `C=CC[C@@H]1/C=C(\C)C[C@H](C)C[C@H](OC)[C@H]2O[C@@](O)(C(=O)C(=O)N3CCCC[C@H]3C(=O)O[C@H](/C(C)=C/[C@@H]3CC[C@@H](O)[C@H](OC)C3)[C@H](C)[C@@H](O)CC1=O)[C@H](C)C[C@@H]2OC` [tacrolimus] had a mean motility score of 0. To `CC1=C(C(=O)O)N2C(=O)[C@@H](NC(=O)[C@H](N)c3ccccc3)[C@H]2SC1` [cephalexin] belongs 4830. `NC(=O)N1c2ccccc2C=Cc2ccccc21` [carbamazepine]: the mean motility score is 3020. `COc1c2ccoc2cc2oc(=O)ccc12` [bergapten]: the mean motility score was 3090. To `Nc1nnc(-c2cccc(Cl)c2Cl)c(N)n1` [lamotrigine] belongs 2280; to `OCC(O)CO` [glycerin], 3460. `Oc1ccc(O)cc1` [hydroquinone] registered a mean motility score of 4230. The compound `CCOC(=O)C1=C(C)NC(C)=C(C(=O)OC)C1c1cccc([N+](=O)[O-])c1` (stereo not given) [nitrendipine] returned a mean motility score of 0.

`COc1ccc(-c2ccc3cc(C(=O)O)ccc3c2)cc1C12CC3CC(CC(C3)C1)C2` [adapalene]: the mean motility score stood at 3410.

The compound `CN(C)CC[C@@H](c1ccc(Cl)cc1)c1ccccn1.O=C(O)/C=C\C(=O)O` [dexchlorpheniramine maleate] returned a mean motility score of 1140. The compound `Nc1ccc(S(N)(=O)=O)cc1` [sulfanilamide] displayed a mean motility score of 2370.

In turn, `C#CCN(C)Cc1ccccc1` [pargyline] returned a mean motility score of 2290. To `CCCc1nc2c(C)cc(-c3nc4ccccc4n3C)cc2n1Cc1ccc(-c2ccccc2C(=O)O)cc1` [telmisartan] belongs 1900; to `Nc1ccc(S(=O)(=O)NC(=O)c2ccccc2)cc1` [sulfabenzamide], 4050.

Consider `COc1ccc(C(=O)CC(=O)c2ccc(C(C)(C)C)cc2)cc1` [avobenzone], for which the mean motility score was found to be 3070. For `COC1=C(OC)C(=O)C(CCCCCCCCCCO)=C(C)C1=O` [idebenone], the mean motility score came to 1370. Then `CCOC(=O)[C@H](CCc1ccccc1)N[C@@H](C)C(=O)N1CCC[C@H]1C(=O)O` [enalapril], with 2120; and `COc1ccc2[nH]cc(CCNC(C)=O)c2c1` [melatonin], with 4410; and `C[C@H](O)C(=O)Nc1c(I)c(C(=O)NC(CO)CO)c(I)c(C(=O)NC(CO)CO)c1I` [iopamidol], with 2190.
